According to article PMC4336329 (PLoS ONE, 2015):
Hit rate of the full screen: of about 310,000 compounds, about 14,000 (4.5%) showed an effect of 50% or more. The effect is printed as a negative number. For the sample, strong results were picked, then their nearest neighbours and some compounds at random.

biological target: human ether-à-go-go-related gene (hERG) potassium channel (human, UniProt Q12809); test: primary screen, population patch clamp on CHO cells stably expressing hERG; higher = less effect of the substance
Sequence (Q12809 whole entry, looked up): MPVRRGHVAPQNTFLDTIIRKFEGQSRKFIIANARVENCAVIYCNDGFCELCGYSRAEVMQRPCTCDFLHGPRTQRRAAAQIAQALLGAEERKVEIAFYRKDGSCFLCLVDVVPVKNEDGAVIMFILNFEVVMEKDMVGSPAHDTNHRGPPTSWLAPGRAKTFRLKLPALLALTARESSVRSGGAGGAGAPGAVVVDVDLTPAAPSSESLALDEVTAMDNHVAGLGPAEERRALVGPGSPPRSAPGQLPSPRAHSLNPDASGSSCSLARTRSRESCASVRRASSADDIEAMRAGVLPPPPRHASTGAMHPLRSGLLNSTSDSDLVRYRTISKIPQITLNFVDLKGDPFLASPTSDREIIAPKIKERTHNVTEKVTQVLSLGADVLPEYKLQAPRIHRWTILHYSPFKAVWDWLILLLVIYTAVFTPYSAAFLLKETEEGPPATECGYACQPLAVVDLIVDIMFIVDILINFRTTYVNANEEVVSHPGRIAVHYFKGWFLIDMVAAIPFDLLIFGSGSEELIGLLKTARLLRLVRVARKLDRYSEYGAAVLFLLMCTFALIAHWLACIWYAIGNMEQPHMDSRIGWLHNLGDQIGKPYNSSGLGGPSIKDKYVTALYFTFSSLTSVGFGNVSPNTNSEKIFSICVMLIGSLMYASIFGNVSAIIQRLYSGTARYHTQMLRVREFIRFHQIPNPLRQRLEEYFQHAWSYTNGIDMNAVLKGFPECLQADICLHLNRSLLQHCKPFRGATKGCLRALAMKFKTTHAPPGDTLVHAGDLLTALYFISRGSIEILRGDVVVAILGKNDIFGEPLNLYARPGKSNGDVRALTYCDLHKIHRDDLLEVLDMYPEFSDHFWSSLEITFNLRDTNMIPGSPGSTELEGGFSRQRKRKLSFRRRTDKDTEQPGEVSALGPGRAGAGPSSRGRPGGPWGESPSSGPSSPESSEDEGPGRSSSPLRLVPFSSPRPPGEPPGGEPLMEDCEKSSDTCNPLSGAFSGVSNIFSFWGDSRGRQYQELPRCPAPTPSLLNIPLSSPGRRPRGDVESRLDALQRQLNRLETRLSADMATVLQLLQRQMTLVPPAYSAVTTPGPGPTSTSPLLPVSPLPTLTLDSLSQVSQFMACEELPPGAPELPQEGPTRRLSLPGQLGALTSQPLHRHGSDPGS
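Also: peak tail current of the secondary pulse compared with the same well before compound.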

SMILES | hERG current change (%, negative = inhibition) at 10uM
CCOc1ccc(C(N)=O)cc1OC | 6.13%
O=C(COc1ccc(Br)cc1CO)Nc1ccc(F)cc1 | -32.8%
O=C(c1ccc(NS(=O)(=O)c2cccs2)cc1)N1CCOCC1 | 14.4%
Cc1ccc(C)c(N2CCN(C(=O)CCS(=O)(=O)c3ccc4c(c3)oc(=O)n4C)CC2)c1 | -48.6%
CCSc1nnc(SCC(=O)N2CCN(C(=O)c3ccco3)CC2)s1 | -33.4%
CCOC(=O)c1sc(NC(=O)CCN2CCC(C)CC2)c(C(=O)OCC)c1C | 9%
Cc1cc(C(=O)NC2CCCN(Cc3ccc(Cl)cc3)C2)c(C)o1 (stereo not drawn) | -11.9%
CCNC(=O)C12CCC(C)(c3nc4cc(C)c(C)cc4nc31)C2(C)C (stereo not drawn) | 33.5%
CC1(C)Cc2c(cnn2-c2cccc(F)c2)C(NC(=O)CSc2ccccn2)C1 (stereo not drawn) | -20.6%
O=P(O)(OCc1ccccc1)OCc1ccccc1 | 12.1%
CN(C)CCNc1oc(COc2ccc(Cl)cc2Cl)nc1C#N | 15.3%
CCOc1ccc(N2C(=O)CC(Cc3ccc(Br)cc3)C2=O)cc1 (stereo not drawn) | 5.77%
CN1CCN(c2ccc(NC(=O)c3ccc4c(c3)OCCO4)cc2Cl)CC1 | -81.2%
CN1CCCN(C(=O)c2ccc(Br)s2)CC1 | -14.5%
CC1CCN(S(=O)(=O)c2ccc3c(c2)N(CC(=O)NCCCN2CC(C)CC(C)C2)C(=O)CS3)CC1 (stereo not drawn) | -66.2%
CCN1/C(=C/c2ccc3cc(C)ccc3[n+]2CC)Sc2ccccc21.[I-] | -90.6%
COc1ccc2c(c1)Sc1ccccc1N2CCN(C)C.O=C(O)C(=O)O | -21.3%
COc1ccc(Cl)cc1S(=O)(=O)N1CCN=C1Cc1ccccc1 | -18.9%
CCN(CC)S(=O)(=O)c1ccc(NCc2ccccc2)nc1 | -11.3%
Cc1cc(C)c(S(=O)(=O)NCCOc2ccccc2)c(C)c1-n1cnnn1 | 7.74%
Cc1ccc(-c2nn(-c3ccccc3)cc2/C=C2\SC(=S)N(CCCCCC(=O)O)C2=O)o1 | 15.1%
O=C(NCc1c(Cl)cccc1Cl)c1ccc2nnsc2c1 | 8.96%
CC(C)C[C@@H](C(=O)NC1CC1)N1C(=O)N2CCc3c([nH]c4ccccc34)[C@@]2(C)C1=O | -15%
Cc1c(NC(=O)CSc2nnnn2-c2ccc(O)cc2)c(=O)n(-c2ccccc2)n1C | -7.29%
